Screens from PubChem BioAssay.
S1P4 agonist = human S1P4 receptor agonism. AID 1509. activation, % at 4.98 µM. O95977. 220,000 compounds, 0.35% hits. S1P4-expressing cell line, agonist reporter assay; in the data active means activation above about 11%
Target sequence (O95977 whole entry, looked up): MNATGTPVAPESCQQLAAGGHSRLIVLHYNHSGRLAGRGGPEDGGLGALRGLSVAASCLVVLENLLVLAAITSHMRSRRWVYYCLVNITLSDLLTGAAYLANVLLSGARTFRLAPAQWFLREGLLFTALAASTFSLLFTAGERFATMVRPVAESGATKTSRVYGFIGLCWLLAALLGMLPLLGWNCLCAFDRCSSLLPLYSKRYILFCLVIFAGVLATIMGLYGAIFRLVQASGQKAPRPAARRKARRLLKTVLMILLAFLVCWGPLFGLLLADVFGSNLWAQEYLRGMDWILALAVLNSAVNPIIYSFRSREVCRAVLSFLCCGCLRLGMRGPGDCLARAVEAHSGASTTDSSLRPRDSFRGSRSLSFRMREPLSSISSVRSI
ROMK primary = human ROMK K+ channel modulation, primary screen; P48048; Tet-inducible ROMK, thallium flux fluorescence; actives lie on both sides; B-score at 10 µM; 130,000 compounds, 2% hits; AID 1918;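 active means signal ratio slope over the read window, or its plate-corrected B-score, at least 3 SD from the plate mean, either direction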;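 further: B-score of the F/F0 ratio slope over 7 to 12 s after thallium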
Target sequence (P48048 whole entry, looked up): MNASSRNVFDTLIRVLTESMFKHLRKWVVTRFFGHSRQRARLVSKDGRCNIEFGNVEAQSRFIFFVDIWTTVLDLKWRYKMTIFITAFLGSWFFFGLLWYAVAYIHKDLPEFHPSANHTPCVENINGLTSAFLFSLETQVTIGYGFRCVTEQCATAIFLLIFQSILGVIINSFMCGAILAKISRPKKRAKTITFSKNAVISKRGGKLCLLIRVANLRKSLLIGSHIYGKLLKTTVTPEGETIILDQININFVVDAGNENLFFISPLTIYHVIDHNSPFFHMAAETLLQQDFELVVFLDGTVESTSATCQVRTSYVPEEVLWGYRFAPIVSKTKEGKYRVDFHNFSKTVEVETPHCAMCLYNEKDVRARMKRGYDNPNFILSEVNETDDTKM
S1P3 antag = antagonists of human S1P3 receptor; Q99500; inhibition, % at 4.98 µM; CHO S1P3 NFAT-BLA reporter, FRET fluorescence, antagonist mode; AID 485; 170,000 compounds, 0.27% hits;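 active means inhibition above the plate cutoff, the mean inhibition of test wells on that plate plus 3 SD, cut at about 28% in these data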;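 further: cells challenged with S1P at its EC80 of 0.8 µM; blue over green emission ratio from cleaved BLA substrate after 4 h stimulation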
Cl transport mod = modulates chloride dependent transport by human KCC2; Q9H2X9; KCC2 cells, thallium flux FluoZin-2 fluorescence; B-score of Tl+ flux slope (higher = more flux/activation; lower = inhibition) at 10 µM; 190,000 compounds, 2.2% hits;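 active means thallium flux slope and its plate-corrected score both differing from the plate sample mean at a set confidence after two filtering rounds, in either direction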;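 further: slope of fluorescence scaled to starting intensity during 10 to 20 s after thallium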
RAM network inh = yeast RAM network inhibition; S. cerevisiae dse1pr::URA3 reporter, 5-FOA growth OD615, 2 d; analog-sensitive cbk1-as2 kinase mutant strain; inhibition, % at 50 µM; 190,000 compounds, 1.8% hits; AID 868;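 active means inhibition above a set limit, 3 SD over mean compound inhibition, cut at about 8.4% in these data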;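 further: inhibition rescues growth on 5-FOA so higher OD means more RAM inhibition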
S1P4 antagonist = human S1P4 receptor antagonism; O95977; S1P4-expressing cells, antagonist mode, reporter read-out; inhibition, % at 4.98 µM; 220,000 compounds, 0.26% hits; AID 1510; in the data active means inhibition above about 29%
KCC2 secondary = KCC2 (human) modulation, secondary assay. shares compounds with Cl transport mod. HEK293-KCC2, thallium flux, FluoZin2 fluorescence; active compounds read high. normalised thallium flux (F/F0 slope) at 10 µM. 3,700 compounds, 15% hits;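 active means thallium flux slope above the same plate's solvent-only control mean plus 3 SD; inconclusive means the two replicate wells disagree; inactive means no significant difference from solvent-only control wells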
KCC2 bumet counter = bumetanide-insensitive thallium flux in KCC2 cells with ouabain, counter-screen. HEK293-KCC2 + bumetanide/ouabain, thallium flux FluoZin2; active compounds read high. 3,700 compounds, 49% hits. normalized thallium flux at 10 µM. shares compounds with Cl transport mod;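 active means thallium entry rate above the same plate's blocked-transporter control wells by more than 3 SD; inconclusive means the two repeat wells disagree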;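 further: raw slope of fluorescence over initial fluorescence between 10 and 20 s after thallium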
KCC2 secondary2 = KCC2 (human) modulation, second secondary assay. normalized thallium flux at 10 µM. 3,700 compounds, 23% hits. shares compounds with Cl transport mod. HEK293-KCC2, thallium flux FluoZin2 fluorescence; actives lie on both sides; F/F0 rise rate, 10–20 s post-thallium;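 active means thallium flux slope more than 3 SD above or below the plate's solvent-only control mean, mostly below; inconclusive means the two repeat wells disagreed; inactive means no significant shift from solvent-only controls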
HEK293 Tl flux = counter-screen for KCC2 modulators: effect in parental HEK293 cells; thallium flux FluoZin2, ouabain; baseline-ratio fluorescence slope, 10–20 s after thallium; AID 1716; shares compounds with Cl transport mod; 3,700 compounds, 46% hits; thallium flux rate (normalised fluorescence) at 10 µM;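 active means thallium flux rate significantly above the same plate's solvent-only control wells, beyond their mean plus 3 SD; inconclusive means the two replicate wells gave conflicting results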
KCC2 ouabain = modulates human KCC2 on retest with ouabain. 3,700 compounds, 48% hits. raw Tl+ flux slope (below DMSO = inhibition, above = activation) at 10 µM. HEK293-KCC2, thallium flux FluoZin2 fluorescence; bidirectional: low = inhibitor, high = activator. AID 1717. shares compounds with Cl transport mod;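 active means thallium flux slope beyond 3 SD from same-plate DMSO control mean in most replicates, usually higher, sometimes lower; inconclusive means repeat tests gave conflicting results; inactive means no significant difference from controls in most replicates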;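 further: slope of initial-normalized fluorescence between seconds 10 and 20 after thallium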
HEK counter2 = parental HEK flux effect, counter-screen 2; shares compounds with Cl transport mod; HEK293 parental, thallium flux FluoZin-2 fluorescence slope; 3,700 compounds, 33% hits; thallium flux slope at 10 µM;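 active means thallium flux slope above the same plate's solvent-control mean plus 3 SD in both duplicate wells; inconclusive means duplicate wells that disagreed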;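 further: run without ouabain in cells lacking the KCC2 cotransporter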
Each line names hits and unclear results; the compound was inactive in the other large screens (follow-up assays come after a bar, where shown). In the library only some 5.1% were active in any assay of this set; here they are far more common.

O=C(COC(=O)c1ccccc1F)Nc1cccnc1Cl	none
O=C(/C=C/c1ccc(Br)cc1)NC(=S)NNC(=O)c1ccco1	Cl transport mod 3.9 (no result: S1P3 antag) | KCC2 secondary inactive | KCC2 bumet counter 0.01 | KCC2 secondary2 inactive | HEK293 Tl flux inconclusive | KCC2 ouabain inactive | HEK counter2 inactive
C=C1C(C(=O)Nc2cccc(OC)c2)C1C(=O)Nc1cccc(OC)c1 (stereo unspecified)	none
CC12CCC(C(=O)N3CCC(Cc4ccccc4)CC3)(C(=O)C1=O)C2(C)C (stereo unspecified)	none
Cc1[nH]n(-c2ccccc2)c(=O)c1/C=N/N(C)c1ccccc1	Cl transport mod 22 (no result: ROMK primary) | KCC2 secondary inactive | KCC2 bumet counter 0.05 | KCC2 secondary2 0.045 | HEK293 Tl flux 0.032 | KCC2 ouabain 0.044 | HEK counter2 0.035
CC1CN(c2nc3ccccn3c(=O)c2C=O)CC(C)O1 (stereo unspecified)	none
S=c1nc(-c2ccccc2)n(CCCN2CCOCC2)c2c1CCCC2	Cl transport mod 12 (no result: ROMK primary, S1P3 antag) | KCC2 secondary 0.018 | KCC2 bumet counter 0.024 | KCC2 secondary2 inactive | HEK293 Tl flux 0.026 | KCC2 ouabain 0.037 | HEK counter2 inconclusive
N#CC1=C(N)Oc2c(oc(CO)cc2=O)C1c1ccccc1[N+](=O)[O-] (stereo unspecified)	none (no result: ROMK primary, RAM network inh)
CCOc1ncccc1C(=O)OCC(=O)c1ccccc1	none
CC(/C=C/c1ccccc1)=N\NC(=O)Cn1nc(C)cc1C	none (no result: ROMK primary)
O=C(Nc1csnn1)c1csnn1	none (no result: ROMK primary, RAM network inh)
O=C(NC(=S)NCCC1=CCCCC1)c1cccnc1	Cl transport mod 14 | KCC2 secondary inactive | KCC2 bumet counter 0.036 | KCC2 secondary2 inactive | HEK293 Tl flux 0.013 | KCC2 ouabain inconclusive | HEK counter2 0.011
COc1ccc(O[C@H]2C=C[C@@H](c3ccccc3)O[C@@H]2CO/N=C(\C)CCN2CCc3nc(-c4ccccc4)c(-c4ccccc4)cc3C2)cc1	none
CC(NC(=O)c1ccnc(C(C)(C)C)c1)c1ccccc1 (stereo unspecified)	none | KCC2 secondary inactive | KCC2 bumet counter inconclusive | KCC2 secondary2 inconclusive | HEK293 Tl flux inactive | KCC2 ouabain inactive | HEK counter2 inactive
O=C(OCc1ccccn1)c1ccc(COc2ccccc2Cl)o1	Cl transport mod -5.9 (no result: ROMK primary, S1P3 antag) | KCC2 secondary inactive | KCC2 bumet counter inactive | KCC2 secondary2 0.025 | HEK293 Tl flux inactive | KCC2 ouabain 0.013 | HEK counter2 inactive
CC(C)Nc1oc(Cc2cccc3ccccc23)nc1C#N	Cl transport mod -4.5 (no result: ROMK primary) | KCC2 secondary inactive | KCC2 bumet counter inactive | KCC2 secondary2 inconclusive | HEK293 Tl flux inconclusive | KCC2 ouabain 0.014 | HEK counter2 inactive
CCCc1nnc(NC(=O)c2cn(CC)c3cc(N4CCN(C)CC4)c(F)cc3c2=O)s1	none (no result: ROMK primary, RAM network inh)
COc1cccc(NC(=O)CSc2nc3ccccc3cc2Cc2ccccc2)c1	none (no result: ROMK primary, S1P3 antag, Cl transport mod)
COc1ccc(NC(=O)CSc2nnc(NC(=O)c3ccccc3C(=O)O)s2)cc1	none
Cc1cccc(N=Nc2ccc(O)c3ncccc23)c1	Cl transport mod 15 | KCC2 secondary inactive | KCC2 bumet counter 0.034 | KCC2 secondary2 inactive | HEK293 Tl flux 0.033 | KCC2 ouabain 0.049 | HEK counter2 0.012
Cc1cc(C)cc(N(C(=O)c2csnn2)C(C(=O)NC(C)(C)C)c2cccnc2)c1 (stereo unspecified)	none
O=C(CSCC(=O)NC1CC1)Nc1ccc2ccccc2c1	none (no result: ROMK primary, S1P3 antag)
Cc1cccc(NC(=O)CSc2nnc([C@@H](N)Cc3ccccc3)o2)c1C	none (no result: ROMK primary, S1P3 antag)
Cc1ccc2nc(N/C(=N/S(=O)(=O)c3ccc(F)cc3)c3ccccc3)sc2c1	Cl transport mod 4.46 | KCC2 secondary inactive | KCC2 bumet counter inactive | KCC2 secondary2 inactive | HEK293 Tl flux inconclusive | KCC2 ouabain inactive | HEK counter2 inconclusive
O=C(NC1=NCCS1)c1ccccc1OCc1ccc(F)cc1	none (no result: Cl transport mod)
Cc1ccc(S(=O)(=O)N(C)C)cc1NC(=O)c1cncc(Br)c1	none (no result: ROMK primary)
CC(/C=C/c1ccccc1F)=N\NC(=O)c1ccc(Cl)cc1	Cl transport mod 6.2 | KCC2 secondary 0.024 | KCC2 bumet counter 0.02 | KCC2 secondary2 inconclusive | HEK293 Tl flux 0.015 | KCC2 ouabain 0.022 | HEK counter2 0.019
COc1ccccc1CNC(=O)c1ccc2c(=O)n(CCCN3CCCC3=O)c(=S)[nH]c2c1	none
NC(=O)CN(c1ccccc1)C1SC(=O)N(Cc2ccccc2)C1=O (stereo unspecified)	none
O=C(O)COn1c(-c2ccc(Cl)cc2)nc2ccc(Cl)cc21	none
CC(/C=N/n1c(-c2ccccn2)n[nH]c1=S)=C\c1ccccc1	Cl transport mod 8.4 (no result: ROMK primary, RAM network inh) | KCC2 secondary inactive | KCC2 bumet counter 0.029 | KCC2 secondary2 inactive | HEK293 Tl flux 0.013 | KCC2 ouabain inconclusive | HEK counter2 inactive
Cc1ccc2nc(N/C(=N/S(=O)(=O)c3ccc(F)cc3F)c3ccccc3)sc2c1	Cl transport mod 21.5 | KCC2 secondary inactive | KCC2 bumet counter 0.00943 | KCC2 secondary2 inactive | HEK293 Tl flux 0.00959 | KCC2 ouabain inactive | HEK counter2 inconclusive
N=C1C(c2ccccc2)=C(O)CN1CCO	none
O=C(C1CCN(S(=O)(=O)c2cccc3nsnc23)CC1)N1CCc2ccccc2C1	Cl transport mod -6 (no result: ROMK primary) | KCC2 secondary inactive | KCC2 bumet counter inactive | KCC2 secondary2 0.023 | HEK293 Tl flux inactive | KCC2 ouabain 0.015 | HEK counter2 inactive
COc1ccc(-c2ccc(-c3noc(-c4ccccc4OC)n3)c(OC)n2)cc1	none (no result: ROMK primary)
Cc1cc(C)c(NC(=S)NC(=O)c2c(Cl)c(C)nn2C)c([N+](=O)[O-])c1	Cl transport mod 42 | KCC2 secondary 0.019 | KCC2 bumet counter 0.16 | KCC2 secondary2 inconclusive | HEK293 Tl flux 0.047 | KCC2 ouabain 0.061 | HEK counter2 0.016
